From PubChem BioAssay
PG9 binder: PG9 antibody binding by small molecule | 360,000 compounds, 0.43% hits | inhibition, % at 6.7 µM | TR-FRET gp120-PG9 antibody binding; in the data active = inhibition above about 8.5%
HSP90 refold inh: HSP90 refolding inhibition in rabbit reticulocyte lysate | luciferase refolding luminescence, 3 h | inhibition, % at 5.6 µM | 290,000 compounds, 0.91% hits;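 active = inhibition above the screen-wide mean plus 3 SD, computed separately per campaign, cut at about 16% in these data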;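 also: 0% = DMSO wells and 100% = 60 µM geldanamycin wells; inhibitors lower the luminescence because luciferase stays unfolded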
SMARCA2 act: SMARCA2 function activation, primary screen; MG213 cells, MMTV-luciferase reporter, dexamethasone, overnight; 370,000 compounds, 1% hits; activation, % at 9.1 µM; in the data active = activation above about 7.8%;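 also: 0% = vehicle wells and 100% = reference activator wells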
HSF1 inh: HSF1 inhibition; NIH3T3-HGL HSE-luciferase, MG132-induced, luminescence 8 h; stronger effect = lower value; activity change, negative = inhibition, % at 7.5 µM (by protocol); 300,000 compounds, 0.77% hits; AID 2098;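 active = more than half of replicate wells show activity change below -50%, luminescence cut by over half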;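 also: luciferase reports HSF-1 transcriptional activity via heat shock element; 0% = median of DMSO wells and -100% = zero luminescence signal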
GAA850 FXN act: frataxin GAA850 promoter activation. HEK293 lucGAA850 FXN promoter luciferase reporter, 24 h; percent of 10 µM SAHA response. activation, % at 6 µM. 360,000 compounds, 0.56% hits;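 active = activation above the average of all compounds screened plus 3 SD, cutoff fixed separately per campaign, cut at about 7.5% in these data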;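 also: 0% = DMSO wells and 100% = 10 µM SAHA wells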
AI-2 QS modul: modulators of Vibrio harveyi AI-2 quorum sensing system; 300,000 compounds, 0.4% hits; Vibrio harveyi JMH597 AI-2 luminescence/OD600 ratio, 9 h; stronger effect = lower value; strain lacks LuxN and CqsS sensors; 0 = neutral-control median; activity change, % at 7.5 µM; in the data active = activity change below about -75%, passing the limit was not always enough;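 also: luminescence divided by OD600 gain over 9 h not by final OD600 alone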
GAA30 FXN cntr: activates GAA30 frataxin promoter, counter-screen for GAA850 activators; shares compounds with GAA850 FXN act; HEK293 lucGAA30 FXN promoter luciferase, 24 h; DMSO = 0%, 5 µM ipriflavone = 100%; activation, % at 6 µM; 1,900 compounds, 66% hits;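 active = mean activation above the mean of solvent-only control wells plus 3 SD, cut at about 22% in these data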;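 also: counterscreen of GAA850 promoter hits where activity marks nonselective or luminescence artifacts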
FXN GAA850 conf: GAA850 FXN promoter activation confirmation; shares compounds with GAA850 FXN act; HEK293 lucGAA850 FXN promoter luciferase reporter, 24 h; 100% = activation by SAHA; activation, % at 6 µM; 1,900 compounds, 86% hits;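 active = mean activation above a set limit taken from the primary screen, cut at about 8% in these data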;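 also: 0% = DMSO wells and 100% = 10 µM SAHA wells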
* hit, by the source's call; nt = no result given. Compounds with a hit are over-represented: about 3.4% of the library has one in this group of screens.

SMILES	PG9 binder	HSP90 refold inh	SMARCA2 act	HSF1 inh	GAA850 FXN act	AI-2 QS modul	GAA30 FXN cntr	FXN GAA850 conf
COC(=O)[C@]12C[C@H](CC(=O)NCC3CCCCC3)C(=O)N(Cc3ccco3)C1=C[C@H](C(C)C)O[C@@H]2C1CC1	nt	nt	-2.9	nt	nt	nt	nt	nt
CC(C)C[C@H](NC(=O)c1nc[nH]c1C(=O)NCC(=O)OCc1ccccc1)C(=O)OC(C)(C)C	-2.8	-1.0	1.5	0.5	1.0	5.8	nt	nt
C[C@H]1C2CC(OC(=O)Nc3ccccc3C(F)(F)F)C(C2)[C@H]2CCCCN21 (stereo partly drawn)	nt	nt	-1.7	nt	nt	nt	nt	nt
C=CCn1c(SCC(=O)Nc2ccccc2OC)nc2c([nH]c3ccccc32)c1=O	2.2	1.9	3.0	20.5	12.7*	3.1	18.1	12.1*
CC1CC(C)(C)Nc2ccc(N=O)cc21 (stereo not drawn)	-18.6	-0.8	-6.1	0.8	12.5*	66.7	58.3*	67.4*
O=C1c2cccc3cccc(c23)C(=O)N1c1ccncc1	0.0	0.4	1.6	nt	-0.2	nt	nt	nt
CCOc1ccc(-c2cc(C(C)=O)c3n(c2=O)CCC3)cc1	nt	nt	-1.4	nt	nt	nt	nt	nt
N#CCCN1CCN(C(=S)c2ccc(-c3ccc(Cl)c(Cl)c3)o2)CC1	-2.0	0.2	2.5	60.5	8.7*	11.6	72.0*	30.2*
Cc1ccc(NC(=O)c2ccc(CS(=O)(=O)Cc3ccccc3C)o2)cc1C	nt	nt	-3.9	nt	nt	nt	nt	nt
CCCCCCCCN1C(=O)[C@@H](CC(=O)NCCCN2CCCC2=O)C[C@@]2(C(=O)OC)C1=C[C@H](C(C)(C)C)O[C@@H]2C	-0.8	nt	-1.3	nt	nt	nt	nt	nt
CCCNC(=O)c1cc(-c2ccco2)on1	-1.5	6.5	0.2	3.4	22.0*	-4.5	127.5*	57.4*
S=C(Nc1cccc2ccccc12)Nc1cccc2ccccc12	-3.0	nt	3.9	nt	1.5	nt	nt	nt
CC(C)(C)N1C(=O)[C@H]2[C@@H](c3ccc(Br)cc3)N3C(=O)N(c4cccc(Cl)c4)C(=O)[C@@]3(Cc3ccccc3)[C@H]2C1=O	-1.6	nt	0.3	3.2	11.9*	39.6	16.1	14.1*
CC1(C)CC(=O)N(CC(=O)N2CCN(c3ccc(F)cc3)CC2)c2ccccc2S1(=O)=O	nt	nt	-2.1	nt	nt	nt	nt	nt
CC1Cc2cc(/C(O)=C3/C(=O)C(=O)N(CCCn4ccnc4)C3c3ccncc3)ccc2O1 (stereo not drawn)	0.3	-1.7	1.3	-9.8	3.2	22.5	nt	nt
COc1ccc(C(=O)Nc2ccc(N3CCCC3)cc2)cc1	-1.6	2.3	0.7	6.8	-3.2	39.3	nt	nt
COc1ccc(N2C(=O)N3[C@H](c4ccc(Cl)cc4)[C@@H]4C(=O)N(C5CCCCC5)C(=O)[C@@H]4[C@]3(C)C2=O)cc1	-2.6	-2.4	-0.8	-35.9	13.5*	17.2	9.1	5.4
CC(C)(C)N1Cc2nnn(Cc3ccccc3)c2-c2cc(F)ccc2S1(=O)=O	nt	nt	-2.0	nt	nt	nt	nt	nt
Cn1ccsc1=NC(=O)c1ccc(S(C)(=O)=O)c([N+](=O)[O-])c1	-0.7	-5.3	-1.4	12.5	10.3*	53.8	73.2*	29.6*
CCOC(=O)CC[C@@]1(C(=O)OCC)C[C@@H](CC(=O)NCC23CC4CC(CC(C4)C2)C3)C(=O)N2CCCC=C21	nt	nt	-1.2	nt	nt	nt	nt	nt
CCOC(=O)c1c(-c2ccc(F)cc2)csc1NC(=O)CN1C(=O)NC2(CCCCC2C)C1=O (stereo not drawn)	0.2	1.1	-0.2	11.6	12.8*	20.2	9.3	17.5*
N#C/C(=C\c1ccncc1)c1nc2ccccc2[nH]1	-2.6	-1.1	-1.4	15.1	8.8*	15.3	33.2*	9.3*
COc1ccc(-c2nnc3sc(C4CCCCC4)nn23)cc1OC	2.4	-1.1	1.5	-11.9	8.8*	20.1	10.5	10.6*
COc1cc(C(=O)O[C@H]2CC(C)=CC[C@@]3(C)CC[C@@](O)(C(C)C)[C@H]23)ccc1O	-0.2	1.8	-0.9	3.7	16.2*	11.1	28.6*	8.1*
Cc1cccc(Nc2nc(-c3cccs3)cs2)n1	-1.6	-1.4	-0.2	33.9	7.7*	6.2	115.4*	40.8*
SMILES	PG9 binder	HSP90 refold inh	SMARCA2 act	HSF1 inh	GAA850 FXN act	AI-2 QS modul	GAA30 FXN cntr	FXN GAA850 conf
COc1ccc(C(=O)c2sc(Nc3ccccc3)nc2N)cc1OC	-2.9	-4.0	3.9	-5.0	9.2*	7.6	-19.6	37.8*
COc1ccc(-c2nnc(SCC(=O)NN=Cc3c(O)ccc4ccccc34)n2-c2ccc(OC)cc2)cc1	nt	nt	-1.3	nt	nt	nt	nt	nt
O=C(C(=Cc1ccccc1)CN1CCCCC1)c1ccccc1	-1.4	nt	-5.2	nt	-13.9	nt	nt	nt
Cc1ccc(N(O)C(=O)NCCCCNC(=O)N(O)c2ccc(C)cc2)cc1	-3.2	4.0	-0.2	26.3	7.7*	0.8	58.8*	21.1*
Cc1nn2cc(-c3ncc(C(F)(F)F)cc3Cl)cnc2c1Br	-1.4	-0.2	3.7	-5.7	10.0*	6.5	54.1*	19.7*
CCOC(=O)c1sc(NC(=O)c2cc3ccccc3o2)nc1C	2.9	8.7	3.0	3.4	1.8	10.8	nt	nt
COc1cccc(CNC(=O)[C@H]2CCCN2C(=O)[C@H]2CCCN2C(=O)c2cccc(Cl)c2)c1	1.4	nt	-1.1	nt	nt	nt	nt	nt
CC(C)(C)C1=Nn2c(nnc2-c2ccc(C(C)(C)C)cc2)SC1	nt	nt	-5.5	nt	nt	nt	nt	nt
CC(C)(C)C(=O)N1CCC[C@]2(CC[C@H](CCC#N)O2)C1	nt	nt	-1.2	nt	nt	nt	nt	nt
CC(=O)c1cccc(-c2ccnc3c2CC(C(=O)Nc2cccc(Oc4ccccc4)c2)O3)c1 (stereo not drawn)	0.2	nt	1.4	nt	-1.6	nt	nt	nt
N#C/C(=C\C=C\c1ccccc1[N+](=O)[O-])C(=O)NC1CCCCC1	nt	0.6	nt	34.1	14.0*	11.7	-33.5	17.6*
FC(F)Oc1ccc(C2N=C(c3ccccc3)NO2)cc1 (stereo not drawn)	-2.6	8.5	3.2	17.7	7.9*	-69.5	117.5*	40.6*
S=C(NC12CC3CC(CC(C3)C1)C2)N1CCCC1	-1.6	0.7	2.0	-6.2	9.4*	15.5	26.6*	10.8*
CC[C@@]12C(=O)N(c3cccc(Br)c3)C(=O)N1[C@H](c1ccc(Br)cc1)[C@@H]1C(=O)N(C(C)(C)C)C(=O)[C@@H]12	-0.5	nt	-0.9	11.8	10.6*	25.6	45.2*	16.6*
